Laboratory results: PubChem BioAssay AID1159580 (chemical genetic matrix, 2015)
Several values for one entry are separate records, joined by “and”; a condition that tells them apart may be missing. Identical values can stand only once. Screen size: about 5,500 compounds; about 2,000 (36%) were called active. About 18% were inconclusive and are not listed. Rule as the data show it: active = normalized growth mostly below about 0.91 (no sharp cut-off); inconclusive = no clear call, values can overlap the other calls; inactive = mostly above about 0.92. The list shows a part of the results.

Experiment: chemical genetic growth profiling, strain panel (AID 1159580);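 also: tested at 20 µM; growth read once vehicle control cultures reached saturation at 30 °C; 1 = growth at the plate median or of vehicle wells; lower values mean less growth of the strain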
Settings: S. cerevisiae deletion strains, growth OD

Measured: normalized growth

Cc1c(C)c2c(c(C)c1O)CCC(C)(CCCC(C)CCCC(C)CCCC(C)C)O2 (stereo not drawn)
inactive: locus YAL021C, strain ccr4, stronger effect = lower value 1 | locus YAL026C, strain drs2, stronger effect = lower value 0.972 | locus YAL030W, strain snc1, stronger effect = lower value 0.983 | locus YBL061C, strain skt5, stronger effect = lower value 0.989 | locus YBR009C, strain hhf1, stronger effect = lower value 0.965 | locus YBR021W, strain FUR4, stronger effect = lower value 1.03 | locus YBR023C, strain chs3, stronger effect = lower value 0.988 | locus YBR171W, strain sec66, stronger effect = lower value 0.986 | locus YBR229C, strain ROT2, stronger effect = lower value 1 | locus YBR231C, strain swc5, stronger effect = lower value 0.935 | locus YBR279W, strain paf1, stronger effect = lower value 0.99 | locus YCL011C, strain gbp2, stronger effect = lower value 0.972 | locus YCL016C, strain dcc1, stronger effect = lower value 0.982 | locus YCL029C, strain bik1, stronger effect = lower value 1 | locus YCL061C, strain MRC1, stronger effect = lower value 0.987 | locus YCL069W, strain vba3, stronger effect = lower value 0.988 | locus YCR088W, strain abp1, stronger effect = lower value 0.985 | locus YDL005C, strain med2, stronger effect = lower value 0.983 | locus YDL035C, strain GPR1, stronger effect = lower value 1.02 | locus YDL040C, strain nat1, stronger effect = lower value 0.99 | locus YDL074C, strain BRE1, stronger effect = lower value 1.02 | locus YDL101C, strain DUN1, stronger effect = lower value 1.01 | locus YDL134C, strain PPH21, stronger effect = lower value 1.01 | locus YDL185W, strain tfp1, stronger effect = lower value 1 | locus YDL192W, strain arf1, stronger effect = lower value 1.02 | locus YDR001C, strain nth1, stronger effect = lower value 0.981 | locus YDR069C, strain doa4, stronger effect = lower value 0.968 | locus YDR101C, strain arx1, stronger effect = lower value 1.01 | locus YDR137W, strain rgp1, stronger effect = lower value 0.966 | locus YDR150W, strain NUM1, stronger effect = lower value 1.01 | locus YDR159W, strain sac3, stronger effect = lower value 0.956 | locus YDR162C, strain NBP2, stronger effect = lower value 0.993 | locus YDR195W, strain ref2 0.949 | locus YDR297W, strain sur2, stronger effect = lower value 0.978 | locus YDR318W, strain mcm21, stronger effect = lower value 1 | locus YDR334W, strain swr1, stronger effect = lower value 0.985 | locus YDR335W, strain msn5, stronger effect = lower value 0.988 | locus YDR388W, stronger effect = lower value 0.976 | locus YDR392W, strain spt3, stronger effect = lower value 0.929 | locus YDR502C, strain sam2, stronger effect = lower value 0.987 | locus YEL003W, strain gim4, stronger effect = lower value 0.979 | locus YEL037C, strain rad23, stronger effect = lower value 0.987 | locus YEL061C, strain CIN8 (second series), stronger effect = lower value 0.983 | locus YEL061C, strain CIN8, stronger effect = lower value 1.01 | locus YER015W, strain faa2, stronger effect = lower value 0.986 | locus YER016W, strain bim1, stronger effect = lower value 0.975 | locus YER110C, stronger effect = lower value 1 | locus YER111C, strain swi4, stronger effect = lower value 0.985 | locus YER155C, strain BEM2 (second series), stronger effect = lower value 0.97 | locus YER155C, strain BEM2, stronger effect = lower value 1 | locus YER167W, strain BCK2, stronger effect = lower value 1.01 | locus YFR010W, strain ubp6, stronger effect = lower value 0.988 | locus YGL078C, strain dbp3, stronger effect = lower value 0.999 | locus YGL086W, strain mad1, stronger effect = lower value 1.02 | locus YGL167C, strain pmr1, stronger effect = lower value 0.968 | locus YGL173C, strain kem1, stronger effect = lower value 0.985 | locus YGL227W, strain vid30, stronger effect = lower value 0.977 | locus YGL240W, strain doc1, stronger effect = lower value 0.981 | locus YGL248W, strain PDE1, stronger effect = lower value 1.01 | locus YGL253W, strain hxk2, stronger effect = lower value 0.995 | locus YGR078C, strain PAC10, stronger effect = lower value 1 | locus YGR135W, strain pre9, stronger effect = lower value 1.02 | locus YGR229C, strain SMI1, stronger effect = lower value 1.02 | locus YGR252W, strain gcn5, stronger effect = lower value 0.95 | locus YHR013C, strain ard1, stronger effect = lower value 0.928 | locus YHR027C, strain rpn1, stronger effect = lower value 0.993 | locus YHR030C, strain SLT2, stronger effect = lower value 1.01 and 0.996 | locus YHR079C, strain IRE1 (second series), stronger effect = lower value 1 | locus YHR079C, strain IRE1, stronger effect = lower value 1.02 | locus YHR094C, strain hxt1, stronger effect = lower value 1 | locus YHR129C, strain ARP1, stronger effect = lower value 1.01 | locus YHR142W, strain chs7, stronger effect = lower value 0.994 | locus YHR200W, strain rpn10, stronger effect = lower value 0.995 | locus YIL066C, strain RNR3, stronger effect = lower value 1.01 | locus YIL073C, strain SPO22, stronger effect = lower value 1.05 | locus YIL125W, strain kgd1, stronger effect = lower value 1.03 | locus YIR030C, strain dcg1, stronger effect = lower value 0.997 | locus YJL092W, strain hpr5, stronger effect = lower value 0.975 | locus YJL095W, strain BCK1 (second series), stronger effect = lower value 0.989 | locus YJL095W, strain BCK1, stronger effect = lower value 0.998 and 1 | locus YJL115W, strain asf1, stronger effect = lower value 0.985 | locus YJL129C, strain trk1, stronger effect = lower value 1.02 | locus YJL134W, strain LCB3, stronger effect = lower value 1 | locus YJL154C, strain vps35, stronger effect = lower value 0.987 | locus YJL164C, strain tpk1, stronger effect = lower value 1.01 | locus YJL166W, strain qcr8, stronger effect = lower value 0.993 | locus YJL168C, strain set2, stronger effect = lower value 1 | locus YJL187C, strain SWE1 (second series), stronger effect = lower value 0.997 | locus YJL187C, strain SWE1, stronger effect = lower value 0.982 | locus YJR043C, strain POL32, stronger effect = lower value 1 | locus YJR066W, strain TOR1, stronger effect = lower value 0.972 | locus YKL009W, strain mrt4, stronger effect = lower value 0.969 | locus YKL068W, stronger effect = lower value 0.993 | locus YKL085W, strain MDH1 (second series), stronger effect = lower value 0.99 | locus YKL085W, strain MDH1, stronger effect = lower value 0.99 | locus YKL160W, strain elf1, stronger effect = lower value 1.01 | locus YKL190W, strain CNB1, stronger effect = lower value 1 | locus YKR001C, strain vps1, stronger effect = lower value 0.996 | locus YKR026C, strain gcn3, stronger effect = lower value 0.986 | locus YKR091W, strain srl3, stronger effect = lower value 0.982 | locus YLL001W, strain dnm1, stronger effect = lower value 0.983 | locus YLL026W, stronger effect = lower value 0.982 | locus YLL041C, strain sdh2, stronger effect = lower value 0.985 | locus YLR027C, strain aat2, stronger effect = lower value 0.993 | locus YLR039C, strain RIC1, stronger effect = lower value 1.02 | locus YLR058C, strain SHM2, stronger effect = lower value 1 | locus YLR102C, strain apc9, stronger effect = lower value 1 | locus YLR113W, strain HOG1, stronger effect = lower value 0.966 | locus YLR221C, strain rsa3, stronger effect = lower value 1.01 | locus YLR258W, strain gsy2, stronger effect = lower value 0.967 | locus YLR262C, strain YPT6 (second series), stronger effect = lower value 0.98 | locus YLR262C, strain YPT6, stronger effect = lower value 1.01 | locus YLR268W, strain sec22, stronger effect = lower value 1.01 | locus YLR320W, strain mms22, stronger effect = lower value 0.988 | locus YLR330W, strain CHS5, stronger effect = lower value 1 | locus YLR342W, strain FKS1 (second series), stronger effect = lower value 1.02 | locus YLR342W, strain FKS1, stronger effect = lower value 0.978 | locus YLR357W, strain rsc2, stronger effect = lower value 1 | locus YLR370C, strain arc18, stronger effect = lower value 0.995 | locus YLR371W, strain rom2, stronger effect = lower value 1.04 | locus YLR384C, strain iki3, stronger effect = lower value 0.978 | locus YLR418C, strain cdc73, stronger effect = lower value 0.968 | locus YML016C, strain PPZ1, stronger effect = lower value 1 | locus YML032C, strain rad52, stronger effect = lower value 0.987 | locus YML120C, strain ndi1, stronger effect = lower value 1.03 | locus YML124C, strain tub3, stronger effect = lower value 0.993 | locus YMR058W, strain fet3, stronger effect = lower value 1.01 | locus YMR078C, strain ctf18, stronger effect = lower value 1.02 | locus YMR125W, strain sto1, stronger effect = lower value 0.95 | locus YMR129W, stronger effect = lower value 0.979 | locus YMR205C, strain PFK2, stronger effect = lower value 0.933 | locus YMR223W, strain ubp8, stronger effect = lower value 1 | locus YMR231W, strain pep5, stronger effect = lower value 0.977 | locus YMR263W, strain SAP30, stronger effect = lower value 1.01 | locus YMR307W, strain GAS1, stronger effect = lower value 1.01 | locus YNL067W, strain RPL9B, stronger effect = lower value 1 | locus YNL071W, strain lat1, stronger effect = lower value 0.994 | locus YNL153C, strain GIM3, stronger effect = lower value 1.01 | locus YNL183C, strain NPR1, stronger effect = lower value 0.961 | locus YNL209W, strain ssb2, stronger effect = lower value 0.984 | locus YNL233W, strain BNI4, stronger effect = lower value 1.02 | locus YNL248C, strain rpa49, stronger effect = lower value 1.03 | locus YNL250W, strain rad50, stronger effect = lower value 1.01 | locus YNL271C, strain bni1, stronger effect = lower value 0.988 | locus YNL298W, strain CLA4, stronger effect = lower value 0.965 | locus YNL307C, strain MCK1, stronger effect = lower value 1 | locus YNL322C, strain KRE1 (second series), stronger effect = lower value 0.994 | locus YNL322C, strain KRE1, stronger effect = lower value 1 | locus YNR049C, strain mso1, stronger effect = lower value 0.988 | locus YNR052C, strain pop2, stronger effect = lower value 1.02 | locus YOL012C, strain htz1 0.962 | locus YOL147C, strain pex11, stronger effect = lower value 0.997 | locus YOR001W, strain rrp6, stronger effect = lower value 1.02 | locus YOR061W, strain CKA2, stronger effect = lower value 1.01 | locus YOR069W, strain VPS5, stronger effect = lower value 1 | locus YOR070C, strain gyp1, stronger effect = lower value 0.988 | locus YOR080W, strain dia2, stronger effect = lower value 0.985 | locus YOR083W, strain WHI5, stronger effect = lower value 1.01 | locus YOR106W, strain vam3, stronger effect = lower value 1.01 | locus YOR136W, strain idh2, stronger effect = lower value 1.01 | locus YOR144C, strain elg1, stronger effect = lower value 0.985 | locus YOR184W, strain ser1, stronger effect = lower value 0.999 | locus YOR231W, strain MKK1, stronger effect = lower value 0.972 | locus YOR265W, strain rbl2, stronger effect = lower value 0.996 | locus YOR270C, strain vph1, stronger effect = lower value 1.09 | locus YOR290C, strain snf2, stronger effect = lower value 1 | locus YOR316C, strain cot1, stronger effect = lower value 0.995 | locus YPL051W, strain arl3, stronger effect = lower value 1.01 | locus YPL055C, strain LGE1, stronger effect = lower value 1.01 | locus YPL078C, strain atp4, stronger effect = lower value 1.02 | locus YPL106C, strain sse1, stronger effect = lower value 0.966 | locus YPL240C, strain hsp82, stronger effect = lower value 0.98 | locus YPL256C, strain CLN2, stronger effect = lower value 1.02 | locus YPR119W, strain clb2, stronger effect = lower value 0.997 | locus YPR141C, strain kar3, stronger effect = lower value 1 | locus YPR163C, strain tif3, stronger effect = lower value 1 | locus YPR167C, strain met16, stronger effect = lower value 0.984 | strain wtn01, stronger effect = lower value 1.01
